Experimental data reported in PubChem BioAssay AID782 (Emory University Molecular Libraries Screening Center, 2007).
Out of some 220,000 compounds screened, about 800 (0.36%) were called active.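 The calls were made as follows: active = inhibition above about 30% (limit read from the data); inactive = the rest.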 The entries come from a sample that favours actives as a whole.

Target: Eukaryotic translation initiation factor 4E (Mus musculus) + Eukaryotic translation initiation factor 4 gamma 1 (Homo sapiens) (UniProt P63073+Q04637)
Assay: blockers of eIF4G binding by eIF4E – biochemical, uHTS, TR-FRET, eIF4GI fragment, primary screen (AID 782);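 also: 0% = full FRET control wells and 100% = background wells lacking eIF4GI fragment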
Details: TR-FRET eIF4E-eIF4GI(517-606) binding, 2 h; at 21.7 µM; hits give high values

Sequence of Eukaryotic translation initiation factor 4E (Mus musculus) + Eukaryotic translation initiation factor 4 gamma 1 (Homo sapiens) (P63073 whole entry, looked up, the tested form may be a part): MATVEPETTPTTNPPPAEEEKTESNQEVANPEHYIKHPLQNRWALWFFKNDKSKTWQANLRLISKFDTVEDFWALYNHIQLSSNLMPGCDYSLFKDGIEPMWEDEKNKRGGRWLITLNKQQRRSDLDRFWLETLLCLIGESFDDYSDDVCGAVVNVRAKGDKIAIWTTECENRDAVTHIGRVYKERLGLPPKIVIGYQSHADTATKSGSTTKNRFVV
Sequence of Eukaryotic translation initiation factor 4E (Mus musculus) + Eukaryotic translation initiation factor 4 gamma 1 (Homo sapiens) (Q04637 whole entry, looked up, the tested form may be a part): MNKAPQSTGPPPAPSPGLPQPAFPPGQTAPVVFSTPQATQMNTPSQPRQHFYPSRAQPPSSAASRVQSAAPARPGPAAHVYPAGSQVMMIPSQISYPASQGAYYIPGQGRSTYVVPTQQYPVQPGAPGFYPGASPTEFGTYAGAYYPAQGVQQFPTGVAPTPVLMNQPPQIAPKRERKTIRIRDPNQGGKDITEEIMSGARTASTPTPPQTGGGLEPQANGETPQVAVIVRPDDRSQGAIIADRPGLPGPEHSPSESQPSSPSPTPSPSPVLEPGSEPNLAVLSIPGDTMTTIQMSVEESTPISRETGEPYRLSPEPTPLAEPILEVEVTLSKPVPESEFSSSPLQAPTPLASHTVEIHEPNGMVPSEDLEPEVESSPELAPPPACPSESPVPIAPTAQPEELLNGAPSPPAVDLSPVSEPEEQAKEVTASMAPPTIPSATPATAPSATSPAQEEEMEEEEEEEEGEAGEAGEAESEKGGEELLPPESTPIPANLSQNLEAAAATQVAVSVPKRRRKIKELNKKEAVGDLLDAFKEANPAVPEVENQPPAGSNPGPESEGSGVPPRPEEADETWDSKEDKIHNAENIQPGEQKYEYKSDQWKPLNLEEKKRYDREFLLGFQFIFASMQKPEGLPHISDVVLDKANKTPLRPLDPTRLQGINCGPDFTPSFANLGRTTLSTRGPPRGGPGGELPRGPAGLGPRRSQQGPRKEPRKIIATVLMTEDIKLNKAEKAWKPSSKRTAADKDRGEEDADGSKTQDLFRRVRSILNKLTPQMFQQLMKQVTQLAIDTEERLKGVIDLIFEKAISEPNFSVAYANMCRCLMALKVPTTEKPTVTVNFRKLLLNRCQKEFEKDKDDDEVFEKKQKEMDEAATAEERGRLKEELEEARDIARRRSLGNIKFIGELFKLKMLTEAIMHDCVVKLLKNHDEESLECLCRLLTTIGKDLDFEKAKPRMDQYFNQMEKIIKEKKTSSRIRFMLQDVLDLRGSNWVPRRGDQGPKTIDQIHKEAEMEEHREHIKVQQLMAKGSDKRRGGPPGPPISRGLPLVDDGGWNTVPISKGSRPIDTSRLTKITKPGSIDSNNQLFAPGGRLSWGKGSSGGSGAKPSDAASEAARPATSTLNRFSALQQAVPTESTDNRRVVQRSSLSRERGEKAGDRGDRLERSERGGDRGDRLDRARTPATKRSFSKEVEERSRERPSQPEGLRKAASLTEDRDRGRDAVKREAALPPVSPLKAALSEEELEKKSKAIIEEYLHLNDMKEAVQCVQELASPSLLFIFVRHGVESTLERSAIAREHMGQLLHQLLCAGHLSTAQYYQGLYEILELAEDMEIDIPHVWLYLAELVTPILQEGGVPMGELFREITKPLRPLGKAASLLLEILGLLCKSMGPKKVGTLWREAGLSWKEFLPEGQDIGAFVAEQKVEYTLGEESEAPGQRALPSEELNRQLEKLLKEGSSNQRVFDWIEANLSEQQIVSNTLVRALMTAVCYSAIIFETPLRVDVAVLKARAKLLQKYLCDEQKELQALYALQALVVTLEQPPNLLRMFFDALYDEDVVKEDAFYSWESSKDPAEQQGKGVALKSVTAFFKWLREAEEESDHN

SMILES | inhibition
Cc1ccc(-n2c(O)c(C=NCC3CCCO3)c(=O)[nH]c2=O)c(C)c1 (stereo not given) | -0.86% (inactive)
CC1(C)Cc2c(C#N)c(N3CCNCC3)nc(-c3ccco3)c2CS1 | -1.83% (inactive)
CCC(=NCCc1ccccc1)c1c(O)n(C2CCCCC2)c(=O)[nH]c1=O | -4.4% (inactive)
COc1ccc(NC(=O)N2CCC3(CC2)OCCO3)c(OC)c1 | 1.55% (inactive)
CC(=NCC1CCCO1)c1c(O)n(-c2ccccc2)c(=O)[nH]c1=O (stereo not given) | 58.1% (active)
